# Reference: PubChem BioAssay (NCATS)
# “And” between values parts separate entries of the source, which are not always exact repeats. Equal values may be shown once. Records with an inconclusive call do not appear. A call without a number means that no potency is given here. The source made the active and inactive calls. Unless noted, the call rests on the fitted dose curve; in most records, active means well fitted curve in the direction sought with a large enough effect; inconclusive means small, poorly fitted or top-dose-only effect, or another doubt; inactive means no such curve, though single readings can be large; an effect the other way counts as inactive or inconclusive.
# Tests used:
# [1] = S16 Schwann cell viability assay (CellTiter-Glo assay) (AID 624031);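 further: cellular ATP luminescence as a viability measure; nearly all actives have a fitted effect of over 70% in size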
# Summary of the method: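 Native S16 Schwann cells (rat), serum-containing medium, overnight attachment then 24 h drug exposure at 37 °C/5% CO2. CellTiter-Glo ATP signal; normalized to cell-free and vehicle wells.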
# [2] = molecular target: Glutaminase kidney isoform, mitochondrial (Homo sapiens) (UniProt O94925); assay: qHTS for Inhibitors of Glutaminase (GLS): LOPAC Validation (AID 624146);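 further: glutamate product detected by oxidase and peroxidase coupled Amplex red fluorescence gain; nearly all actives have a fitted effect of over 60% in size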
# Summary of the method: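 Compounds were pin-transferred onto hKGA, after which L-glutamine (1 mM solution) and a detection mix of glutamate oxidase, HRP and Amplex Red were added. Initial and 30 min RT fluorescence reads were collected.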
# [3] = qHTS of Trypanosoma Brucei Inhibitors: LOPAC Validation (AID 624147)
# Summary of the method: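 In this concentration-response screen, enzyme-free wells defined baseline while DMSO plates tracked drift. Each reaction combined TbPYK, substrate, compound and 130 uM ADP for 45 min at room temperature. Kinase-Glo Plus luminescence gave the signal.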
# [4] = molecular target: Glucagon-like peptide 1 receptor (Homo sapiens) (UniProt P43220); assay: qHTS of GLP-1 Receptor Agonists: LOPAC Validation (AID 624148);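 further: luminescence from a luciferase reporter switched on by cAMP; higher luminescence signal means agonism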
# Summary of the method: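 Agonism scored as increased luciferase luminescence driven by cAMP in HEK293 clones carrying GLP-1R. Cells settled 12 hours, received compound for 4-6 hr at 37 deg C, 5% CO2, and were read after 12 min detection reagent at RT.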
# [5] = HTS Assay for Allosteric Antagonists of the Human D2 Dopamine Receptor: Hit Validation in HTRF (AID 624455); further: potency means the concentration at half of the fitted maximal effect;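 further: stable D1 dopamine receptor cell line scored for blocking the D1 response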
# Summary of the method: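 Signal from an HTRF read-out in D1-expressing stable cells gave hit activity as inhibition of the D1 response.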
# [6] = qHTS assay for small molecule activators of the nuclear factor-kappa B (NF-kB) signaling pathway (AID 651749; active means well fitted activation curve with a large enough effect in the signal ratio; the % refers to the signal ratio); details: NF-kB-bla ME-180 cells, beta-lactamase FRET ratio, 16 h; stronger effect = higher value
# Summary of the method: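 Stably transfected ME-180 line; NF-kB response element upstream of beta-lactamase. Treatment: compound or DMSO, 16 hr. Detection: fluorescent FRET substrate.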
# [7] = molecular target: Tumor necrosis factor (Homo sapiens) (UniProt P01375); assay: qHTS assay to identify small molecules that stimulate Tumor Necrosis Factor-alpha (TNF-alpha) secretion (AID 651757; active means well fitted curve in the direction sought with a large enough effect in the signal ratio; the % refers to the signal ratio)
# Summary of the method: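 Secreted TNF-alpha from compound-treated THP-1 cells (17 hrs, 37 C) was quantified with a homogeneous time-resolved fluorescence antibody assay.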
# [8] = qHTS assay to identify small molecules that stimulate interleukin-8 (IL-8) secretion (AID 651758; active means well fitted activation curve with a large enough effect in the signal ratio; the % refers to the signal ratio)
# Summary of the method: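 Secreted IL-8 measured by TR-FRET sandwich (cryptate and XL665 antibodies) from THP-1 cells exposed to compound overnight (16 hrs, 37 C).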
# [9] = S16 Schwann cell PMP22 intronic element beta-lactamase assay (AID 624044; calls by dose curve; further: nearly all actives have a fitted effect of over 15% in size)
# Summary of the method: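 Rat S16 Schwann cells with beta-Lac driven by a PMP22 intronic element, compound-treated 24 h at 37 °C. LiveBLAzer FRET B/G read: 460 nm normalized to potassium clavulanate vs DMSO; 535 nm FRET as viability; concentration-effect curves classified.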
# [10] = qHTS of Nrf2 Activators: LOPAC Validation (AID 624149)
# Summary of the method: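 ARE reporter activation measured in AREc32 firefly luciferase cells after 24 hr compound exposure; Steady-Glo luminescence.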
# [11] = qHTS Assay for Identification of Small Molecule Agonists for NFkB Signaling Pathway. (AID 624478);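 further: compounds tested together with TNF alpha at its EC50 of 10 pM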
# Summary of the method: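 Cells carrying an NFkB response element-driven beta-lactamase gene are co-treated with compound and 10 pM TNF alpha for 5 h, and reporter activity is then read as 460 and 530 nm fluorescence.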
# [12] = Cell Proliferation Assay against the TMD8 Cell Line (AID 651645); details: TMD8 DLBCL cell line proliferation/viability; at 46.1 µM (top of the series) unless noted;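 further: cells exposed to compound for 48 h before reading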
# Summary of the method: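 Cell viability of the ABC DLBCL line TMD8 is measured by CellTiter-Glo luminescence following a 48-hour incubation with compound. Percent activity uses DMSO as 100% and 9.2 uM bortezomib (final) as 0%.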
# [13] = Cell Proliferation Assay against the HBL1 Cell Line (AID 651646); details: HBL1 DLBCL cells; at 46.1 µM (top of the series) unless noted;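 further: cells exposed to compound for 48 h before reading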
# Summary of the method: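 Luminescent ATP read-out (CellTiter-Glo) after 48 h compound exposure of HBL1 cells at 37 °C; percent activity was scaled between DMSO as 100% and 9.2 uM bortezomib (final) as 0%.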
# [14] = Cytotoxicity counterscreen for NFkB agonists and antagonists (AID 624476); further: potency means the concentration at half of the fitted maximal effect
# [15] = qHTS Assay for Identification of Small Molecule Antagonists for NFkB Signaling Pathway. (AID 624479; calls by dose curve;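 further: pathway stimulated with TNF alpha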; further: potency means the concentration at half of the fitted maximal effect)
# [16] = Cell Proliferation Assay against the TMD8 Cell Line (Caspase readout at 16 hrs) (AID 651712); further: potency means the concentration at half of the fitted maximal effect
# Summary of the method: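 Apoptotic response of TMD8 cells was judged from caspase 3/7 activation following a 16 hour compound incubation at 37 °C. Luminescent signal was converted to percent activity, with DMSO set as 0% and 9.2 uM final bortezomib as 100%.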
# [17] = Cell Proliferation Assay against the TMD8 Cell Line (Caspase readout at 8 hrs) (AID 651713)
# Summary of the method: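 Percent activity derived from Caspase-Glo signal, DMSO set to 0% and bortezomib (9.2 uM final) to 100%. TMD8 cells were exposed to compound for 8 h in RPMI with 5% FBS.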
# Chain of Glutaminase kidney isoform, mitochondrial (Homo sapiens) (O94925 whole entry, looked up, canonical isoform): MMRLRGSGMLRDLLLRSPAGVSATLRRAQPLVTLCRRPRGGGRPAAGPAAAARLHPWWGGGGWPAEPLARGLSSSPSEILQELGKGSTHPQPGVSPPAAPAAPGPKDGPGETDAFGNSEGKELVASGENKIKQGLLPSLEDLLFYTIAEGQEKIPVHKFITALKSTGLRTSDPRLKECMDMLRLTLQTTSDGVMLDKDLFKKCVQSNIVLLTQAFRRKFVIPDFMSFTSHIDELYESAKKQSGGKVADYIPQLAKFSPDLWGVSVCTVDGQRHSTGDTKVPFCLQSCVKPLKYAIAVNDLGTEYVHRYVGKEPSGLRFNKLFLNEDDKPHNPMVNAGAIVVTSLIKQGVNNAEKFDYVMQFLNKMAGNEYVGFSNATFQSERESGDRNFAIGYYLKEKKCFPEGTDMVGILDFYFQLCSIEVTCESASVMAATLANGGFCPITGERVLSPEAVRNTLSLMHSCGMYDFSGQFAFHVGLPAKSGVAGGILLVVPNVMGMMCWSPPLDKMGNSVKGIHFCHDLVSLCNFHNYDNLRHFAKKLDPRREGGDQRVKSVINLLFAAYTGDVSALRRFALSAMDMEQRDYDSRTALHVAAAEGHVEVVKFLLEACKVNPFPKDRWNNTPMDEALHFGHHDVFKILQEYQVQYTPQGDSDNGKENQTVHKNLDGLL
# Chain of Glucagon-like peptide 1 receptor (Homo sapiens) (P43220 whole entry, looked up): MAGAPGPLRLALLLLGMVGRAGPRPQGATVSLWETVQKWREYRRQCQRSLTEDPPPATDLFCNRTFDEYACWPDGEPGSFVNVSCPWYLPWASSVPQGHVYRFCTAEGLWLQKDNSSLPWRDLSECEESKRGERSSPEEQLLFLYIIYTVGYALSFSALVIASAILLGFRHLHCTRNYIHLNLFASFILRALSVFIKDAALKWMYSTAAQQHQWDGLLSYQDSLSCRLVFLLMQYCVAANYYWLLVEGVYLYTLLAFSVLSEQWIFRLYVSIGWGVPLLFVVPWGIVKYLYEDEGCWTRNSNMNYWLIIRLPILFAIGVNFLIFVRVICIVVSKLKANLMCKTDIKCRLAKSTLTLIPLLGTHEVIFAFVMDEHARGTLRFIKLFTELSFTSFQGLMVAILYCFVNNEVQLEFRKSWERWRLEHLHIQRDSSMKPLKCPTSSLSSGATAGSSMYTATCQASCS
# Chain of Tumor necrosis factor (Homo sapiens) (P01375 whole entry, looked up): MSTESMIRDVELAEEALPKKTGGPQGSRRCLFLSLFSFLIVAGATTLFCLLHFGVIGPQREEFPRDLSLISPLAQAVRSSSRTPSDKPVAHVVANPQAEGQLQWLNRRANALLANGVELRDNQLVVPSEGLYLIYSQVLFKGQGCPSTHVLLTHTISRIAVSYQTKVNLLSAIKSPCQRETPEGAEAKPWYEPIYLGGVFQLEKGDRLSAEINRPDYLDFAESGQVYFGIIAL
smiles,measurement,setting,value
CCCC(CCC)C(=O)O,Potency,[1],inactive
same,outcome,[2],inactive
same,outcome,[3],inactive
same,outcome,[4],inactive
same,Potency,[5],inactive
same,activation,[6],0.312% (inactive) and -3.31% (inactive) and -0.945% (inactive)
same,outcome,[7],inactive
same,outcome,[8],inactive
Cc1cc2c(C(C)C)c(O)c(O)c(C=O)c2c(O)c1-c1c(C)cc2c(C(C)C)c(O)c(O)c(C=O)c2c1O,outcome,[9],inactive
same,outcome,[2],inactive
same,outcome,[3],inactive
same,outcome,[4],inactive
same,outcome,[10],inactive
same,Potency,[5],inactive
same,outcome,[11],inactive
same,viability (% of control),[12],5.42%
same,"viability, percent of control",[13],6.38%
NC(=O)c1ccc(-c2nc(-c3ccc4c(c3)OCO4)c(-c3ccccn3)[nH]2)cc1,Potency,[14],inactive
same,outcome,[11],inactive
same,Potency,[15],inactive
same,viability (% of control),[12],92.5%
same,"viability, percent of control",[13],121%
same,Potency,[16],inactive
same,Potency,[17],inactive
Clc1ccc(Nc2nnc(Cc3ccncc3)c3ccccc23)cc1,outcome,[9],inactive
same,Potency,[14],inactive
same,outcome,[11],inactive
same,Potency,[15],inactive
same,viability (% of control),[12],90.1%
same,"viability, percent of control",[13],66.3%
same,Potency,[17],inactive
CCOC(=O)C1=C[C@]2(CC)CCCN3CCc4c(n1c1ccccc41)[C@@H]32,outcome,[9],inactive
same,outcome,[2],inactive
same,outcome,[3],inactive
same,outcome,[4],inactive
same,outcome,[10],inactive
same,Potency,[5],inactive
C[C@]12CCC(=O)C=C1CC[C@@H]1[C@@H]2[C@@H](O)C[C@@]2(C)[C@H]1CC[C@]2(O)C(=O)CO,outcome,[2],inactive
same,outcome,[3],inactive
same,outcome,[4],inactive
same,outcome,[10],inactive
same,Potency,[5],inactive
same,Potency,[14],inactive
same,outcome,[11],inactive
same,Potency,[15],inactive
same,viability (% of control),[12],65.6%
same,"viability, percent of control",[13],39.1%
same,Potency,[16],inactive
same,Potency,[17],inactive
same,activation,[6],-2.01% (inactive)
CCC(C)N(C)C(=O)c1cc2ccccc2c(-c2ccccc2Cl)n1 (stereo not given),outcome,[2],inactive
same,outcome,[3],inactive
same,outcome,[4],inactive
same,outcome,[10],inactive
same,Potency,[5],inactive
same,Potency,[14],inactive
same,outcome,[11],inactive
same,Potency,[15],inactive
same,viability (% of control),[12],65.6%
same,"viability, percent of control",[13],90%
same,Potency,[17],inactive
Nc1ncnc2nc(-c3ccc(N4CCOCC4)nc3)cc(-c3cccc(Br)c3)c12,outcome,[2],inactive
same,outcome,[3],inactive
same,Potency,[5],inactive
same,Potency,[14],inactive
same,outcome,[11],inactive
same,viability (% of control),[12],74.7%
same,"viability, percent of control",[13],66.5%
COCC(=O)NCC=Cc1ccc2ncnc(Nc3ccc(Oc4ccc(C)nc4)c(C)c3)c2c1,Potency,[14],26.4 µM (active)
same,outcome,[11],inactive
same,Potency,[15],10.6 µM (active)
same,viability (% of control),[12],28.1%
same,"viability, percent of control",[13],41.4%
Cc1cccc(-c2[nH]c(C(C)(C)C)nc2-c2ccc3nccnc3c2)n1,outcome,[2],inactive
same,outcome,[3],inactive
same,outcome,[4],inactive
same,outcome,[10],inactive
same,Potency,[5],inactive
same,Potency,[14],inactive
same,outcome,[11],inactive
same,Potency,[15],inactive
same,viability (% of control),[12],34%
same,"viability, percent of control",[13],100%
same,Potency,[17],inactive
COc1cccc2cc(-c3nc(C4CCC(C(=O)O)CC4)n4ncnc(N)c34)[nH]c12 (stereo not given),Potency,[14],inactive
same,outcome,[11],inactive
same,Potency,[15],inactive
same,viability (% of control),[12],18.4%
same,"viability, percent of control",[13],58.5%
C#Cc1cccc(Nc2ncnc3cc(OCCOC)c(OCCOC)cc23)c1,outcome,[9],inactive
same,outcome,[11],inactive
same,viability (% of control),[12],58%
same,"viability, percent of control",[13],74.6%
same,Potency,[17],inactive
CNCc1ccc(-c2[nH]c3cc(F)cc4c3c2CCNC4=O)cc1,Potency,[14],inactive
same,outcome,[11],inactive
same,Potency,[15],21.1 µM (active)
same,viability (% of control),[12],79.6%
same,"viability, percent of control",[13],73.9%
c1ccc([C@H]2CN3CCSC3=N2)cc1,outcome,[2],inactive
same,outcome,[3],inactive
same,outcome,[4],inactive
same,outcome,[10],inactive
CNC[C@H](O)c1cccc(O)c1,Potency,[1],inactive
same,outcome,[2],inactive
same,outcome,[3],inactive
same,outcome,[10],inactive
same,Potency,[5],1.84 µM (active)
same,activation,[6],-0.433% (inactive)
CC(C)(C)NCC(O)c1ccc(O)c(CO)c1 (stereo not given),Potency,[1],inactive
same,outcome,[2],inactive
same,outcome,[3],inactive
same,Potency,[5],inactive
CO[C@@H]1[C@H](N(C)C(=O)c2ccccc2)C[C@H]2O[C@]1(C)n1c3ccccc3c3c4c(c5c6ccccc6n2c5c31)C(=O)NC4,Potency,[14],inactive
same,outcome,[11],inactive
same,Potency,[15],inactive
same,viability (% of control),[12],7.74%
same,"viability, percent of control",[13],23%
same,Potency,[16],2.09 µM (active)
Cc1cnc(NC(=O)C2=C(O)c3ccccc3S(=O)(=O)N2C)s1,outcome,[2],inactive
same,outcome,[3],inactive
same,outcome,[10],inactive
same,Potency,[5],inactive
NNCCc1ccccc1,Potency,[1],inactive
same,outcome,[3],inactive
same,outcome,[4],inactive
same,outcome,[10],inactive
same,Potency,[5],inactive
COc1ccc2c3n(c(=NC(=O)c4cccnc4)nc2c1OC)CCN3,Potency,[14],1.87 µM (active)
same,outcome,[11],inactive
same,Potency,[15],inactive
same,viability (% of control),[12],22.1%
same,"viability, percent of control",[13],39.3%
same,Potency,[16],inactive
same,Potency,[17],inactive
CCn1cc(C(=O)O)c(=O)c2cc(F)c(N3CCNC(C)C3)c(F)c21 (stereo not given),outcome,[2],inactive
same,outcome,[3],inactive
same,outcome,[4],inactive
same,outcome,[10],inactive
same,Potency,[5],inactive
COc1cc(Oc2ccnc3cc(OC)c(OC)cc23)ccc1NC(=O)NC(C)c1nccs1 (stereo not given),Potency,[14],inactive
same,outcome,[11],inactive
same,Potency,[15],16.8 µM (active)
same,viability (% of control),[12],69%
same,"viability, percent of control",[13],59.4%
Oc1ccc(C2CNCCc3c2cc(O)c(O)c3Cl)cc1 (stereo not given),Potency,[1],inactive
same,outcome,[3],inactive
same,outcome,[4],inactive
same,outcome,[10],inactive
C1COC(NC(C2CC2)C2CC2)=N1,outcome,[2],inactive
same,outcome,[3],inactive
same,outcome,[4],inactive
same,outcome,[10],inactive
same,Potency,[5],inactive
Cn1c(=O)c(F)c(Nc2ccc(I)cc2F)c2c(=O)n(C[C@@H](O)CO)cnc21,Potency,[14],inactive
same,outcome,[11],inactive
same,Potency,[15],inactive
same,viability (% of control),[12],63.3%
same,"viability, percent of control",[13],38.3%
O=C(O)COCCN1CCN(C(c2ccccc2)c2ccc(Cl)cc2)CC1 (stereo not given),outcome,[2],inactive
same,outcome,[3],inactive
same,outcome,[4],inactive
same,outcome,[10],inactive
C[C@]12CC[C@H](O)CC1=CC[C@@H]1[C@H]2CC[C@]2(C)C(c3cccnc3)=CC[C@H]12,Potency,[14],inactive
same,outcome,[11],inactive
same,Potency,[15],inactive
same,viability (% of control),[12],29.5%
same,"viability, percent of control",[13],52.7%
same,Potency,[17],inactive
CN(C(=O)c1ccc(F)cc1C(F)(F)F)C1CCN(c2nnc(-c3ccnn3C)c3ccccc23)CC1,Potency,[14],inactive
same,outcome,[11],inactive
same,Potency,[15],inactive
same,viability (% of control),[12],70.8%
same,"viability, percent of control",[13],65.3%
same,Potency,[17],inactive
